{"source": "the OligoGym collection"}
{"target": "PPM1E", "assay": "pooled miR-30 sensor sort-seq; sequence = guide strand", "conditions": "shRNA"}
{"sequence": "TAGATTGAAAACACTGTACTTT", "sensor-assay potency score (higher = more potent)": 0.776}
{"sequence": "TAGTTCAACAGCTTGGCCCTTT", "sensor-assay potency score (higher = more potent)": 0.206}
{"sequence": "TATATTTGTAGAGCTGCTGCAG", "sensor-assay potency score (higher = more potent)": 0.13}
{"sequence": "TTGCTTGCTTCTATTTGTGTGA", "sensor-assay potency score (higher = more potent)": -0.309}
{"sequence": "TTTCTCACAAGCATAACCTGGG", "sensor-assay potency score (higher = more potent)": 0.732}
{"sequence": "TTACATTTAAGAATTGAGCCAT", "sensor-assay potency score (higher = more potent)": 0.639}
{"sequence": "TACAGCTTTGTTCATGTCCCTC", "sensor-assay potency score (higher = more potent)": -0.388}
{"sequence": "TAAAACTTTGGATTAAACCTGA", "sensor-assay potency score (higher = more potent)": -0.0256}
{"sequence": "TTGCTTTCTTTGGTGCACCAGG", "sensor-assay potency score (higher = more potent)": -0.843}
{"sequence": "TTTGGATTAAACCTGAATCTGT", "sensor-assay potency score (higher = more potent)": -0.682}
{"sequence": "TATTTGTGTGAGATCTAGGTAG", "sensor-assay potency score (higher = more potent)": 0.201}
{"sequence": "TTTTAGATTGAAAACACTGTAC", "sensor-assay potency score (higher = more potent)": 0.00481}
{"target": "PPM1F", "assay": "pooled miR-30 sensor sort-seq; sequence = guide strand", "conditions": "shRNA"}
{"sequence": "TTATATGACACAACAGGTCATC", "sensor-assay potency score (higher = more potent)": -0.681}
{"sequence": "TTAAATTATATGACACAACAGG", "sensor-assay potency score (higher = more potent)": -0.831}
{"sequence": "TCTGTCTGTAGCAGCTGTGAAA", "sensor-assay potency score (higher = more potent)": -1.23}
{"sequence": "TTCTGGTCTGTGTGGCTCCATC", "sensor-assay potency score (higher = more potent)": -1.7}
{"sequence": "TCAAACACAGCAAAGTAGGCGC", "sensor-assay potency score (higher = more potent)": -0.108}
{"sequence": "ATATCTGTAAATATGAACCCAC", "sensor-assay potency score (higher = more potent)": -0.596}
{"sequence": "TATGACACAACAGGTCATCTTG", "sensor-assay potency score (higher = more potent)": -0.621}
{"sequence": "AAGGTCTGTCTGTAGCAGCTGT", "sensor-assay potency score (higher = more potent)": -0.309}
{"sequence": "TTTCCTGAGAAACATCTGGTCG", "sensor-assay potency score (higher = more potent)": -0.801}
{"sequence": "TAAATTATATGACACAACAGGT", "sensor-assay potency score (higher = more potent)": -0.732}
{"sequence": "TACCTCGCAGCATCCACGCCTC", "sensor-assay potency score (higher = more potent)": -0.377}
{"sequence": "AACATCTGGTCGGTGCGCCGGA", "sensor-assay potency score (higher = more potent)": -0.815}
